# Source: PubChem BioAssay (NCI)
# About 83,000 compounds went through this panel and 20% of them were active in at least one assay; those are over-represented in the sample as a whole.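 Plates (96-well) were seeded with cells, treated with compound at one concentration, and incubated for 48 hours before percent growth was determined.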 Unmarked numbers belong to inactive results. Calls of active or inactive are those of the source. How the source made its calls: active means growth percent below 10; inactive means the rest.
# System: COLO 205 colon
# Test: NCI-60 one-dose screen, 48 h (100 = growth as untreated, 0 = no growth, -100 = all killed)
# Conditions: 10 µM unless noted
row,SMILES,growth
1,C=C1C(=O)O[C@H]2[C@H]1CC/C(COC(=O)C(=O)c1c[nH]c3ccccc13)=C\CC[C@@]1(C)O[C@@H]21,-62.2% (active)
2,S=C(c1ccc2c(c1)OCO2)N1CCN(c2ccccc2Cl)CC1,97.1%
3,CC(C)(C)CC(C)(C)Nc1c(-c2ccncc2)nc2cnccn12,101%
4,COCCN(C(=O)c1ccc(F)cc1F)c1c(N)n(Cc2ccccc2)c(=O)[nH]c1=O,124%
5,Cc1ccc(N(C(=O)CCc2c[nH]c3ccccc23)[C@H](C(=O)Nc2ccc(Cl)cc2)c2cccc([N+](=O)[O-])c2)cc1,95%
6,COC(=O)c1c2c(c(C)[n+]([O-])c1C)C(=O)C(NCc1ccc(F)cc1)=CC2=O,-49.8% (active)
7,COc1ccc(Cl)cc1NC(=O)C(Br)C(Br)C(=O)O (configuration not stated),105%
8,O=C1Nc2ccccc2/C1=C/c1cn(C(=O)c2c(Cl)cccc2Cl)c2ccccc12,41.7%
9,COC(=O)/C=C1\S/C(=N\NS(=O)(=O)c2ccc(C)cc2)N(c2ccccc2)C1=O,121%
10,CCCCCCCC/C=C\CCCCCCCCOc1ccccc1CC(=O)NCC[N+](C)(C)C,-7.71% (active)
11,NC(=S)Nc1cccc(O)c1,129%
12,CCCCCS(=O)(=O)Nc1ccc(C(=O)O)cc1,104%
13,CCCCCCCCCOc1c(OC)cc(C2CC(=O)Nc3c2c(C)nn3-c2nc3ccccc3[nH]2)cc1OC (configuration not stated),3.77% (active)
14,C=C1C(=O)O[C@H]2[C@H]1CC/C(CNC(=O)/C=C/c1ccc(Cl)cc1Cl)=C\CC[C@@]1(C)O[C@@H]21,-65.5% (active)
15,NNC(=O)c1nc(N)n(-c2ccc(S(N)(=O)=O)cc2)n1,103%
16,C(=N\Nc1ncc(-c2cc3cc4c(cc3o2)OCO4)s1)/c1ccco1,6.46% (active)
17,O=C(/C=C/c1cccc(O)c1)c1cccc(-n2cc(-c3ccc4ccccc4c3)[nH]c2=O)c1,-8.8% (active)
18,COc1cc(Cn2ncc3ccc(NC(=O)c4cc5ccccc5oc4=N)cc32)cc(OC)c1OC,55.1%
19,O=C(CC(SCc1ccccc1)c1ccccc1)c1ccccc1 (configuration not stated),94.3%

row,SMILES,growth
1,CCOc1ccccc1-c1cc(-c2cccs2)c(C#N)c(=O)[nH]1,114%
2,N#CC1=C(NC=O)Oc2c(ccc3ccccc23)C1c1ccccc1 (configuration not stated),96.4%
3,COc1cc(C2CC(c3cc(OC)c(OCCCOc4ccc(-n5c(/C=C/c6ccccc6)nc6ccccc6c5=O)cc4)c(OC)c3)=NO2)cc(OC)c1OC (configuration not stated),115%
4,O=C1Nc2ccc(F)cc2C12Nc1cc(Cl)ccc1S2 (configuration not stated),112%
5,CCN(CC)CCN1C(=O)c2c(c(C)c3c(oc4cc(O)ccc43)c2C)C1=O,12.8%
6,O=C(O)c1ccc2c(c1Cl)C(=O)c1ccccc1C2=O,115%
7,CN(c1ccccc1)c1ccc2c(c1)OCCC21CC1Nc1cnccc1C(=O)O (configuration not stated),68.6%
8,CC1O[C@@H](OC2[C@H](OC(=O)/C=C/c3ccc(O)c(O)c3)C(COC3O[C@H](C)C(O)C(O)[C@@H]3O)O[C@@H](OCCc3ccc(O)c(O)c3)[C@H]2O)[C@@H](O)C(O)[C@H]1O (some centres not stated),104%
9,O=C(CSc1nnc(-c2ccc(NC(=O)c3cccnc3)cc2)o1)Nc1cccc(Br)c1,88.4%
10,CCN1C(=O)N(CC)C2Nn3c(s/c(=C\c4ccc(Cl)cc4Cl)c3=O)=NC21 (configuration not stated),-23% (active)
11,COc1ccc(/C=N/C2=C(C#N)C(c3ccc(OC)cc3)c3ccc4ccccc4c3O2)cc1 (configuration not stated),102%
12,CCOC(=O)C/C(C)=N\NC(=O)c1ccncc1,124%
13,COC(=O)[C@H](CSC)N(C)C(=O)[C@@H]1CSSC[C@@H](NC(=O)c2nc3ccccc3cc2O)C(=O)NCC(=O)N1C,16%
14,COc1ccc2[nH]c(O)c(C(=Nc3ccc(N(C)C(=O)CN4CCN(C)CC4)cc3)c3ccccc3)c2c1,-6.6% (active)
15,O=[N+]([O-])c1ccc(N2c3ccncc3Sc3ccncc32)cc1,111%
16,COc1ccc(CNC(=O)C(O)C(Cc2ccccc2)NC(=O)c2[nH]c3ccccc3c(=O)c2C)cc1OC (configuration not stated),123%
17,N#C/C(=C/C=C/c1cccc(Cl)c1)S(=O)c1ccccc1 (configuration not stated),-63.1% (active)
18,COC(=O)[C@]12CC[C@@H](C)[C@H](C)[C@@H]1C1=CC[C@@H]3[C@@]4(C)C(C=O)=C[C@@](C)(COC(C)=O)C4=CC[C@@]3(C)[C@]1(C)CC2,-66.5% (active)
